Compounds without any hit were thinned out: in the full panel of roughly 79,000, 15% have a hit. No stated cut-off is given here; in the data, active means growth inhibition above about 70%; inactive means the rest.
What was measured:
[1] = NCI Yeast Anticancer Drug Screen. Data for the rad50 strain (AID 155);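 further: 0% = growth of vehicle-only cultures of the same strain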; settings: S. cerevisiae rad50 strain growth inhibition; at 50.0 µM; stronger effect = higher value
Outline: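 Growth of the mutant yeast was measured after compound exposure and referenced to vehicle-treated cultures.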

[2] = NCI Yeast Anticancer Drug Screen. Data for the mec2-1 strain (AID 157); settings: S. cerevisiae mec2-1 strain, at 50.0 µM, stronger effect = higher value
Outline: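 mec2-1 yeast strain, carrying an alteration in DNA damage repair or cell cycle control, was exposed to compounds; growth inhibition was measured relative to vehicle-treated controls.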

[3] = NCI Yeast Anticancer Drug Screen. Data for the sgs1 mgt1 strain (AID 161);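 further: 0% = growth of cultures given vehicle only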; settings: S. cerevisiae sgs1 mgt1 strain, at 50.0 µM, stronger effect = higher value
Outline: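 Percent growth inhibition was derived by comparing compound-exposed mutant yeast with vehicle-exposed cultures. The strain carries alterations in DNA damage repair.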

[4] = NCI Yeast Anticancer Drug Screen. Data for the cln2 rad14 strain (AID 165);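 further: 0% = growth equal to vehicle treated cultures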; settings: S. cerevisiae cln2 rad14 strain, at 50.0 µM, stronger effect = higher value
Outline: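 Yeast carrying cln2 and rad14 alterations (cell cycle control and DNA damage repair) were exposed to compounds. Growth inhibition was measured against vehicle-treated controls.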

[5] = NCI Yeast Anticancer Drug Screen. Data for the bub3 strain (AID 167); settings: S. cerevisiae bub3 mutant strain, at 50.0 µM, stronger effect = higher value
Outline: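 Whole-cell yeast assay. The mutant strain was incubated with compounds, and growth inhibition was determined by comparison with vehicle-treated cells.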

Measured: growth inhibition

CC(=O)CC(=O)CCCCC(=O)O
inactive: [1] -0.15% | [2] -11.1% | [3] -6.55% | [4] -22.6% | [5] -5.6%

CC1CCOC(c2ccccc2Cl)O1 (stereo not given)
inactive: [1] -25% | [2] 14.1% | [3] -4.55% | [4] -12.1% | [5] -9.3%

C/C(=N\NC(=S)N1CCCC1)c1ccc[nH]1
inactive: [1] -6.55% | [2] 3.05% | [3] -0.05% | [4] -11.6% | [5] -7.75%

COc1cc(C(=O)N2C[C@H](O)C[C@H]2C(=O)O)cc(OC)c1OC
inactive: [1] -18.4% | [2] -15.9% | [3] -32.8% | [4] -5.75% | [5] -16.4%

c1ccc(SSc2ccc3ccccc3c2)cc1
inactive: [1] 22.4% | [2] 39.1% | [3] 32.6% | [4] 24.6% | [5] 31.4%

Nc1cccnc1NCC(O)c1ccccc1 (stereo not given)
inactive: [1] 1.9% | [2] -13.7% | [3] -9.45% | [4] -12.6% | [5] -11.6%

NC1Nc2ccccc2NC1=O (stereo not given)
inactive: [1] 4.85% | [2] 10.2% | [3] 3.4% | [4] -3.15% | [5] 6.4%

c1ccc(CN2CCC3(N4CCOCC4)C(C2)N=NN3c2ccccc2)cc1 (stereo not given)
inactive: [1] -27.9% | [2] -9.6% | [3] 0.65% | [4] -1.05% | [5] -11.7%

O=c1[nH]c(-c2cccnc2)nnc1-c1ccc(Cl)cc1
inactive: [1] 17.1% | [2] 2.4% | [3] 10.4% | [4] 28.4% | [5] 27.9%

CCN(CC)CCSc1cc(C)c2ccc(N)nc2n1
inactive: [1] -5.65% | [2] -24% | [3] 6.6% | [4] 15.1% | [5] 8.6%

NC(CO)CSCc1ccccc1 (stereo not given)
inactive: [1] 1.65% | [2] 1.6% | [3] 11.6% | [4] -4.4% | [5] 13.3%

O=C1NC(O)c2cccc(F)c2O1 (stereo not given)
inactive: [1] 20.4% | [2] 6.3% | [3] 43.4% | [4] 31.5% | [5] 6.7%

c1ccc(-c2coc(-c3ccccc3)n2)cc1
inactive: [1] 1.15% | [2] 8.65% | [3] 3.25% | [4] -2% | [5] -5.15%

CC(C)OC(=O)NN(C)c1ccccc1
inactive: [1] 15.4% | [2] 11.1% | [3] 14% | [4] -54.3% | [5] 3.9%

CN(C)c1nc2oc(-c3ccccc3)c(-c3ccccc3)c2c2nncn12
inactive: [1] 9.65% | [2] 7.45% | [3] 2.9% | [4] 16.9% | [5] 12.1%

C/C(=N/Nc1ccc([N+](=O)[O-])cc1[N+](=O)[O-])C(C)(C)C
inactive: [1] -3.05% | [2] -13.2% | [3] 0.35% | [4] 3.15% | [5] -8.75%

CCN(CCO)CC(O)Cn1cnc2c(N)ncnc21 (stereo not given) (tested in a mixture with another compound)
inactive: [1] -10.6% | [2] 26.2% | [3] -11.8% | [4] 31.4% | [5] -1.95%

CCCCCC(=O)C(C)=O
inactive: [1] -22.8% | [2] -5.9% | [3] -0.9% | [4] -20.8% | [5] -20.8%

O=C(Cc1ccc(Cl)cc1)c1ccccc1Cl
inactive: [1] 2.8% | [2] 2.75% | [3] -1% | [4] 1.7% | [5] -5.65%

CC1CN(C(=S)Nc2ccccc2)C(C)CN1CCO (stereo not given)
inactive: [1] 58.5% | [2] 1.6% | [3] 14.2% | [4] -39% | [5] -3.9%

COc1ccc(NC(=O)CC(=O)N2N=C(N(CCC#N)c3ccc(Cl)cc3)CC2c2ccccc2)cc1 (stereo not given)
inactive: [1] 16.5% | [2] -17% | [3] -1.55% | [4] 7.5% | [5] 2.05%

Cc1ccc(C(=O)c2c[nH]c(=O)[nH]c2=O)cc1
inactive: [1] 9.45% | [2] -20.2% | [3] -6.7% | [4] -6.5% | [5] -3.05%

C=CCSC(=S)Nc1nc2ccc(C)cc2s1
inactive: [1] -19.9% | [2] 4.75% | [3] 0.25% | [4] 0.2% | [5] -2.05%

Cc1nn(C(=O)Cc2ccccc2)c2c1C(c1ccc(O)cc1O)SC(N)=N2 (stereo not given)
inactive: [1] -38.9% | [2] -23.1% | [3] -35.5% | [4] 0.8% | [5] -15.6%
